Several values for one entry are separate records, joined by “and”; a condition that tells them apart may be missing. Identical values can stand only once. Counter-ions that a name gives are not always drawn.
Columns and labels:
Assay in all cases: cell viability relative to vehicle control; higher = less cytotoxic
Conditions in all cases: 10 µM
K562 = tested on: K562
Summary of the method: (§1)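 Mutant clones made by CRISPR editing and their isogenic wild-type counterparts, from four leukaemia lines, were exposed to a single 10 µM dose of each library compound for 48 h. The supernatant was then removed and CellTiter-Glo luminescence was read. Viability was reported as percent of the on-plate vehicle control.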

MARIMO = tested on: MARIMO
Summary of the method: as §1

MOLM14 = tested on: MOLM14
Summary of the method: as §1

OCI-AML2 = tested on: OCI-AML2
Summary of the method: as §1

| Structure (SMILES) | cell viability (K562; SRSF2 genotype: SRSF2 P95H/wt) | cell viability (K562; SRSF2 genotype: SRSF2 wt/wt) | cell viability (MARIMO; SRSF2 genotype: SRSF2 P95H/wt) | cell viability (MARIMO; SRSF2 genotype: SRSF2 wt/wt) | cell viability (MOLM14; SRSF2 genotype: SRSF2 P95H/wt) | cell viability (MOLM14; SRSF2 genotype: SRSF2 wt/wt) | cell viability (OCI-AML2; SRSF2 genotype: P95H/wt) | cell viability (OCI-AML2; SRSF2 genotype: wt/wt) |
| --- | --- | --- | --- | --- | --- | --- | --- | --- |
| COc1cc2c(cc1OC)-c1cc3ccc(OC)c(OC)c3c[n+]1CC2 [Palmatine] | 80.5% and 88.6% | 90.2% | 92.6% | 92% | 93.5% | 90.9% | 88.8% | 78.7% |
| CNC1CCCN(c2c(F)cc3c(=O)c(C(=O)O)cn(C4CC4)c3c2OC)C1 (stereo not drawn) [Balofloxacin] | 104% and 108% | 105% | 107% | 105% | 107% | 109% | 106% | 94.3% |
| CCN(CCCc1ccccc1)CCCc1ccccc1 [Alverine Citrate] | 75.1% and 81.5% | 80.6% | 69.5% | 83.8% | 80.3% | 87.4% | 87.6% | 86.5% |
| O=C(Nc1cccc(C(F)(F)F)c1)c1cccc2cc(Oc3cc(CO)ncn3)ccc12 | 80.8% and 91.3% | 87.8% | 101% | 121% | 86.9% | 98.6% | 90.7% | 96.3% |
| Cc1cc(Nc2ncnc3ccc(-c4ccc(CNCCS(C)(=O)=O)o4)cc23)ccc1Oc1ccn2ncnc2c1 [HER2 Inhibitor 1] | 96.3% and 102% | 105% | 107% | 108% | 93% | 101% | 95.7% | 89.6% |
| CCC[C@@H]1C[C@@H](C(=O)N[C@@H]([C@H]2O[C@H](SC)[C@H](O)[C@@H](O)[C@H]2O)[C@H](C)Cl)N(C)C1 [Clindamycin] | 96.3% and 99.1% | 103% | 104% | 106% | 95.3% | 99.8% | 113% | 98.9% |
| CC(C)=CCCC(C)(OC1OC(COC2OCC(O)C(O)C2O)C(O)C(O)C1O)C1CCC2(C)C1C(O)CC1C3(C)CCC(OC4OC(CO)C(O)C(O)C4O)C(C)(C)C3CCC12C (stereo not drawn) [Gynostemma Extract] | 100% and 107% | 102% | 108% | 111% | 101% | 102% | 110% | 98% |
| OC(CN1CCN(c2cccc(Cl)c2)CC1)C(c1ccccc1)c1ccccc1 (stereo not drawn) | 84.9% and 91.9% | 91.3% | 84.2% | 90.6% | 86.9% | 94.5% | 86.9% | 89.1% |
| COC1=C2C[C@@H](C)C[C@H](OC)[C@H](O)[C@@H](C)/C=C(\C)[C@H](OC(N)=O)[C@@H](OC)/C=C\C=C(/C)C(=O)NC(=CC1=O)C2=O [Geldanamycin] | 15.4% and 22.8% | 24.4% | 26.4% | 19.1% | 1.24% | 1.11% | 1.59% | 10.6% |
| CC(NC(=O)c1ccccc1/N=C/c1c(O)ccc2ccccc12)c1ccccc1 (stereo not drawn) [Sirtinol] | 93% and 101% | 103% | 102% | 98.7% | 94.7% | 101% | 103% | 102% |
| CCCc1nn(C)c2c(=O)[nH]c(-c3cc(S(=O)(=O)N4CCN(C)CC4)ccc3OCC)nc12 [Sildenafil Mesylate] | 103% and 96.9% | 103% | 99% | 108% | 107% | 103% | 110% | 105% |
| CS(=O)(=O)CCNCc1ccc(-c2ccc3ncnc(Nc4ccc(OCc5cccc(F)c5)c(Cl)c4)c3c2)o1 | 54.6% and 37% | 56.7% | 88.7% | 90.3% | 86.2% | 60.6% | 65% | 59.5% |
| Cc1nnc(C(=O)NC(C)(C)c2nc(C(=O)NCc3ccc(F)cc3)c(O)c(=O)n2C)o1 [Raltegravir (MK-0518)] | 101% and 94.3% | 94.6% | 95.8% | 103% | 98.1% | 93.5% | 95.4% | 98% |
| O=C1N=C(O)NC1(c1ccccc1)c1ccccc1 [Phenytoin sodium (Dilantin)] | 98% and 104% | 96.8% | 104% | 103% | 97.7% | 102% | 103% | 94% |
| CNC(CC(=O)O)C(=O)O [NMDA (N-Methyl-D-aspartic acid)] | 102% and 94.2% | 99.7% | 101% | 99.5% | 100% | 99% | 94.4% | 107% |
| Cc1onc(-c2ccccc2Cl)c1C(=O)N[C@@H]1C(=O)N2[C@@H]1SC(C)(C)[C@@H]2C(=O)O [Cloxacillin sodium] | 102% and 109% | 97.6% | 102% | 106% | 102% | 106% | 105% | 108% |
| CCCNC(=O)C1OC1C(=O)NC(C(=O)N1CCCC1C(=O)OC)C(C)CC (stereo not drawn) [CA-074 methyl ester (CA-074 Me)] | 76.9% and 62.3% | 70.2% | 66% | 90.1% | 18.2% | 11.8% | 25.6% | 24.1% |
| COc1cc(C(=O)NC2CCCNC2)cc(OC)c1OC (stereo not drawn) [Troxipide] | 98.2% and 99.3% | 101% | 102% | 106% | 103% | 100% | 99.7% | 105% |
| COc1ccc(O)cc1 [Mequinol] | 103% and 95.3% | 106% | 91.1% | 100% | 95.6% | 96.9% | 90.4% | 103% |
| Cc1cnc(NC(=O)C2=C(O)c3ccccc3S(=O)(=O)N2C)s1 [Meloxicam (Mobic)] | 98.6% and 90.8% | 90% | 86.4% | 103% | 90.8% | 92.7% | 86.6% | 99.4% |
| COc1ccc(CCO[C@@H]2O[C@H](CO[C@@H]3OC[C@H](O)[C@H](O)[C@H]3O)[C@@H](OC(=O)/C=C/c3ccc(O)c(OC)c3)[C@H](O[C@@H]3O[C@@H](C)[C@@H](O)[C@@H](O)[C@H]3O)[C@H]2O)cc1O [Angoroside C] | 107% and 103% | 111% | 101% | 96.2% | 113% | 106% | 105% | 95.5% |

| Structure (SMILES) | cell viability (K562; SRSF2 genotype: SRSF2 P95H/wt) | cell viability (K562; SRSF2 genotype: SRSF2 wt/wt) | cell viability (MARIMO; SRSF2 genotype: SRSF2 P95H/wt) | cell viability (MARIMO; SRSF2 genotype: SRSF2 wt/wt) | cell viability (MOLM14; SRSF2 genotype: SRSF2 P95H/wt) | cell viability (MOLM14; SRSF2 genotype: SRSF2 wt/wt) | cell viability (OCI-AML2; SRSF2 genotype: P95H/wt) | cell viability (OCI-AML2; SRSF2 genotype: wt/wt) |
| --- | --- | --- | --- | --- | --- | --- | --- | --- |
| CC[C@H]1OC(=O)[C@H](C)[C@@H](O[C@H]2C[C@@](C)(OC)[C@@H](O)[C@H](C)O2)[C@H](C)[C@@H](O[C@@H]2O[C@H](C)C[C@H](N(C)C)[C@H]2O)[C@](C)(O)C[C@@H](C)C(=O)[C@H](C)[C@H]2OC(=O)O[C@@]21C [Erythromycin Cyclocarbonate] | 101% and 103% | 92.5% | 98.3% | 101% | 104% | 99.5% | 99% | 101% |
| CC(C)N(CC[C@H](c1ccccc1)c1cc(CO)ccc1O)C(C)C | 89.7% and 94% | 98.4% | 88.3% | 90.7% | 93.3% | 97.9% | 93.5% | 90.9% |
| CNCCC(Oc1ccc(C(F)(F)F)cc1)c1ccccc1 (stereo not drawn) [Fluoxetine HCl] | 75.2% and 82.5% | 88.8% | 63.5% | 75.2% | 68.8% | 81.6% | 63.1% | 74.1% |
| Cc1ccc(-n2sc(=O)n(Cc3ccc(F)cc3)c2=O)cc1 | 78.6% and 73.5% | 78% | 67.2% | 72.6% | 47.6% | 61.8% | 50.6% | 50.9% |
| CCC(=O)Nc1cccc(Oc2nc(Nc3ccc(N4CCN(C)CC4)cc3OC)ncc2Cl)c1 | 90.9% and 97.3% | 90.6% | 70.3% | 68.3% | 39.9% | 40.7% | 61.2% | 59.2% |
| C=C1CCC[C@]2(C)C=C3OC(=O)C(C)=C3C[C@@H]12 [Atractylenolide I] | 102% and 110% | 106% | 97.2% | 102% | 103% | 103% | 116% | 91.6% |
| CN(C)C(=O)c1cc2cnc(Nc3ccc(N4CCNCC4)cn3)nc2n1C1CCCC1 [Ribociclib (LEE011)] | 96.4% and 111% | 110% | 68% | 64.7% | 54.2% | 46% | 62% | 57% |
| COc1ccnc(C[S+]([O-])c2nc3cc(OC(F)F)ccc3[nH]2)c1OC (stereo not drawn) [Pantoprazole sodium] | 98.7% and 96.7% | 95.9% | 97% | 101% | 96.5% | 97.3% | 95.7% | 104% |
| CCCCc1nc2cc(/C=C/C(=O)NO)ccc2n1CCN(CC)CC [SB939 (Pracinostat)] | 1.57% and 13.7% | 4.32% | 9.81% | 13.9% | 1.19% | 0.63% | 4.26% | 6.25% |
| CCN(CC)Cc1ccc2cc(COC(=O)Nc3ccc(C(=O)NO)cc3)ccc2c1 [ITF2357 (Givinostat)] | 1.36% and 7.22% | 1.85% | 4.74% | 9.63% | 0.81% | 0.55% | 1.72% | 3.52% |
| C=C1C[C@@]23CC[C@H]4[C@@](C)(CCC[C@@]4(C)C(=O)O[C@@H]4O[C@H](CO)[C@@H](O)[C@H](O)[C@H]4O)[C@@H]2CC[C@]1(O[C@@H]1O[C@H](CO)[C@@H](O)[C@H](O[C@@H]2O[C@H](CO)[C@@H](O)[C@H](O)[C@H]2O)[C@H]1O[C@@H]1O[C@H](CO)[C@@H](O)[C@H](O)[C@H]1O)C3 [Rebaudioside A] | 95.1% and 100% | 102% | 98.8% | 106% | 105% | 102% | 104% | 105% |
| N#CC[C@H](C1CCCC1)n1cc(-c2ncnc3[nH]ccc23)cn1 [S-Ruxolitinib] | 108% and 98.5% | 113% | 101% | 104% | 75.5% | 89.4% | 83.4% | 77.2% |
| CCOc1cc2ncc(C#N)c(Nc3ccc(F)c(Cl)c3)c2cc1NC(=O)/C=C/CN(C)C [Pelitinib (EKB-569)] | 9.19% and 1.6% | 0.91% | 5.88% | 1.37% | 0.45% | 0.62% | 0.33% | 0.46% |
| C=CC(=O)Nc1ccc2ncnc(Nc3ccc(OCc4cccc(F)c4)c(Cl)c3)c2c1 | 25.1% and 46.8% | 60% | 28.4% | 44.3% | 12.6% | 7.61% | 1.91% | 20.6% |
| N[C@@H](Cc1cc(I)c(Oc2cc(I)c(O)c(I)c2)c(I)c1)C(=O)O [L-Thyroxine] | 87.7% and 96.4% | 101% | 106% | 114% | 98.8% | 106% | 102% | 114% |
| Cc1c(C(=O)C=Cc2ccccc2)[n+](=O)c2ccccc2n1[O-] [Quinocetone] | 72.1% and 60% | 74.1% | 62.2% | 63.8% | 56.5% | 62.6% | 62.7% | 68.6% |
| Cn1cnc(-c2cc3nccc(Oc4ccc(NC(=S)NC(=O)Cc5ccccc5)cc4F)c3s2)c1 | 80.4% and 84.1% | 71.9% | 87.8% | 105% | 23.3% | 15.3% | 49.2% | 58.8% |
| CN(C)CCN1C(=O)c2cccc3cc(N)cc(c23)C1=O [Amonafide] | 33.8% and 37.6% | 32.1% | 7.66% | 10.7% | 0.3% | 0.27% | 0.94% | 2.97% |
| CCOc1cc(C(C)(C)C)ccc1C1=N[C@@](C)(c2ccc(Cl)cc2)[C@@](C)(c2ccc(Cl)cc2)N1C(=O)N1CCN(CCCS(C)(=O)=O)CC1 | 80.8% and 82.7% | 79.8% | 91.2% | 107% | 0.32% | 0.35% | 0.58% | 13.8% |
| OC[C@H]1O[C@@](CO)(OC[C@@]2(OC[C@@]3(O[C@H]4O[C@H](CO)[C@@H](O)[C@H](O)[C@H]4O)O[C@H](CO)[C@@H](O)[C@@H]3O)O[C@H](CO)[C@@H](O)[C@@H]2O)[C@@H](O)[C@@H]1O [Nystose] | 106% and 101% | 111% | 100% | 101% | 106% | 100% | 106% | 102% |

— the supplement of paper PMC10981050
